# According to PubChem BioAssay AID504467 (National Center for Advancing Translational Sciences (NCATS), 2011):
# Screen size: about 330,000 compounds; about 7,700 (2.3%) were called active. Another 26% or so got no clear call; they are omitted. Calls come from the whole dose curve; as a rule, active = well fitted inhibition curve with a large enough effect; inconclusive = small, poorly fitted or top-dose-only effect, or effect the other way; inactive = flat fitted curve, though single readings scatter. Only a selection was taken, and actives are over-represented in it overall.
# Experiment: qHTS screen for small molecules that inhibit ELG1-dependent DNA repair in human embryonic kidney (HEK293T) cells expressing luciferase-tagged ELG1; note: nearly all actives have a fitted effect of over 55% in size
# Conditions: HEK293T ELG1-luciferase reporter, luminescence, 16 h, DNA damage induced by 5-fluorouridine; series mostly up to 46.1 µM; activity change, negative = inhibition: at the top concentration
# Method in brief: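 Reporter activity after DNA damage by 5-fluorouridine is monitored. Compound-treated cells incubate 16 hr at 37 °C, then ONE-Glo is added for 30 min before luminescence reading.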
# % is set by controls: 0 for no effect and ±100 for the full control effect; potency is the fitted concentration of half-maximal effect.
SMILES,"activity change, negative = inhibition",Potency
O=C(Nc1ccccc1N1CCCC1)c1ccc(F)c(S(=O)(=O)N2CCOCC2)c1,6.03% (inactive),–
CCOc1ccccc1NC(=O)C1CCC(CNc2c(N3CCOCC3)c(=O)c2=O)CC1 (stereo unspecified),0.0516% (inactive),–
CCCn1c(C2CCCN2c2nc(-c3ccc(C)cc3)cs2)nc2cc(Cl)c(N3CCCCC3)cc21 (stereo unspecified),-1.63% (inactive),–
Cn1c(N)c(C(=O)COC(=O)c2cccc(S(=O)(=O)N3CCOCC3)c2)c(=O)n(C)c1=O,-10% (inactive),–
O=[N+]([O-])c1ccc(O)c(/C=N/Nc2ccccc2[N+](=O)[O-])c1,–,18.3 µM (active)
Cc1ccccc1Cn1c(=O)[nH]c2ccccc21,-14.6% (inactive),–
Cc1cccc(N(Cc2ccccc2)C(=O)c2ccccc2F)c1,-11.6% (inactive),–
COc1cccc(NC(=O)c2cc(S(=O)(=O)N3CCc4ccccc43)cn2C)c1,13.6% (inactive),–
C=CC(COCc1ccccc1)N(CC(=O)OC)S(=O)(=O)c1cc(Br)ccc1OC (stereo unspecified),-2.49% (inactive),–
CC(C)(C)c1cc(C(=O)N/N=C/c2ccc([N+](=O)[O-])s2)n[nH]1,–,5.17 µM (active)
COc1ccccc1C(=O)Nc1ccc(OCc2nnc3c4ccccc4c(C)nn23)cc1,–,20.6 µM (active)
Cc1ccc(-c2csc(N3CCN(c4cc5c(cc4Cl)nc(-c4ccncc4)n5CCOCCO)CC3)n2)cc1,-27.4% (inactive),–
CC(NCC(=O)Nc1cc(Cl)cc(Cl)c1)c1ccccc1 (stereo unspecified),-8.28% (inactive),–
COc1ccc(C(=O)COC(=O)CN2C(=O)C3CC=CCC3C2=O)c(OC)c1 (stereo unspecified),0% (inactive),–
CN(C)CCNC(=O)Cc1ccc([N+](=O)[O-])cc1,15.5% (inactive),–
COc1ccc(C)cc1NC(=O)CN1c2cccc3cccc(c23)S1(=O)=O,-27.2% (inactive),–
CC1(C)C[C@H]2C3=CCC4[C@@]5(C)CC[C@H](O)[C@](C)(CO)C5CC[C@@]4(C)[C@]3(C)C[C@@H](O)[C@@]2(CO)[C@@H](O)[C@@H]1O (stereo partly specified),-2.62% (inactive),–
C=CCC[C@@H](Cc1ccc(F)cc1)C(=O)OC[C@H](Cc1c[nH]c2ccccc12)NC(=O)[C@@H](CC=C)CC(=O)N(CCO)Cc1ccccc1,–,20.6 µM (active)
O=C(OCC(=O)N1CCN(C(=O)c2ccco2)CC1)c1ccc(Cl)c(Cl)c1,11.7% (inactive),–
CCc1ccc(NC(=O)Cn2nnc(C(=O)NCc3ccc(OC)cc3)c2N)cc1,17.6% (inactive),–
Cn1nccc1C(=O)N1CCCC(C(=O)c2ccc(Oc3ccccc3)cc2)C1 (stereo unspecified),-11% (inactive),–
CC1CCCCN1S(=O)(=O)c1ccc(S(=O)(=O)N(CC(=O)Nc2ccccc2)Cc2cccs2)cc1 (stereo unspecified),–,18.4 µM (active)
Cc1cccc(NC(=O)CSc2nc3[nH]ncc3c(=O)[nH]2)c1,13% (inactive),–
CCOc1ccc(NC(=O)c2cc(C)nc3ccccc23)cc1,-8.94% (inactive),–

SMILES,"activity change, negative = inhibition",Potency
COc1cc(N)c(Cl)cc1C(=O)OCC(=O)c1ccc2c(c1)NC(=O)CO2,–,3.66 µM (active)
CCOC(=O)c1c(C)[nH]c(C)c1S(=O)(=O)N(C)CC(=O)Nc1ccccc1C,2.89% (inactive),–
COc1ccc(NC(=S)NC2CCS(=O)(=O)C2)cc1 (stereo unspecified),-1.15% (inactive),–
C=CC[C@H](CC(=O)NCCO)C(=O)N[C@@H](COC(=O)[C@@H](CC=C)Cc1ccc(F)cc1)Cc1c[nH]c2ccccc12,-27.5% (inactive),–
Brc1ccc2ncnc(NCc3cccnc3)c2c1,–,8.2 µM (active)
COc1cc(C(=O)N[C@@H](C)C(=O)NCc2ccco2)cc(OC)c1OC,9.98% (inactive),–
O=[N+]([O-])c1ccccc1Nc1ccc(O)cc1,-19% (inactive),–
CCC/C(C)=N\Nc1nc2c(c(=O)n(C)c(=O)n2C)n1C,-2.43% (inactive),–
CN1CCN(C(c2cc3cc4c(cc3[nH]c2=O)OCCO4)c2nnnn2C2CCCC2)CC1 (stereo unspecified),0.478% (inactive),–
COc1ccc(NC(=O)c2cc([N+](=O)[O-])ccc2NC(=O)CNC2CCCCC2C)c(OC)c1 (stereo unspecified),-1.95% (inactive),–
Cc1nc2ccccc2c2oc(C(=O)NCC3CCCO3)cc12 (stereo unspecified),–,20.6 µM (active)
O=c1[nH]c(NCCO)nnc1Cc1ccc(Cl)cc1,-2.82% (inactive),–
CCCSc1ccc([C@H]2N[C@@](Cc3ccccc3)(C(=O)OC)[C@H]3C(=O)N(C)C(=O)[C@@H]23)cc1,-4.02% (inactive),–
COc1cccc(OC)c1C(=O)Nc1ccc(Cc2ccncc2)cc1,-9.05% (inactive),–
O=C(c1cccc(F)c1)N1CCN(c2ccc([N+](=O)[O-])c(N3CCCCC3)c2)CC1,-15.8% (inactive),–
O=C(CSc1nc2ccccc2c(=O)n1-c1ccc(F)cc1)NC1CC1,21.9% (inactive),–
O=c1oc(-c2ccccc2NS(=O)(=O)c2ccc(Cl)cc2)nc2ccccc12,–,14.6 µM (active)
CCOc1ccc(NC(=O)c2cccc3c2C(=O)N(CC2CCCO2)C3)cc1 (stereo unspecified),20.6% (inactive),–
O=C(Nc1ccccc1Cl)Nn1cnnc1,0.688% (inactive),–
COc1ccc2nc(Nc3nc(-c4cc5ccccc5oc4=O)cs3)sc2c1,–,3.66 µM (active)
CN(C)c1cc[n+](Cc2ccccc2)cc1,–,8.2 µM (active)
COc1cc(C(=O)NCc2ccncc2)cc(Br)c1OCc1ccccc1,–,14.6 µM (active)
CCC(C)(C)n1nnnc1C(c1ccccc1OC)N1CCSCC1 (stereo unspecified),0.736% (inactive),–
Cc1ccc(NC(=O)Cn2cnc3c(OCc4ccccc4)ncnc32)cc1C,-1.75% (inactive),–

SMILES,"activity change, negative = inhibition",Potency
COc1ccc(C(=O)N2CCc3cc(OC)c(OC)cc3C2c2cccc([N+](=O)[O-])c2)cc1 (stereo unspecified),-3.07% (inactive),–
CC(=O)c1ccc(S(=O)(=O)N2CCN(C(=O)/C=C/c3ccc4ccccc4n3)CC2)cc1,–,20.6 µM (active)
CCCn1c(C(C)Nc2nc(-c3ccc(C)cc3)cs2)nc2cc(Cl)c(N3CCCCC3)cc21 (stereo unspecified),16.4% (inactive),–
Cc1cccc(NS(=O)(=O)c2ccc(C)c(C(=O)NCC(c3ccccc3)N(C)C)c2)c1 (stereo unspecified),1.94% (inactive),–
COc1cc(NC(=O)c2[nH]cnc2C(N)=O)cc(C(=O)Nc2cccc(C(F)(F)F)c2)c1,–,5.8 µM (active)
COc1ccc(/C=C/C(=O)NC(=S)N2CCCC(C(N)=O)C2)cc1 (stereo unspecified),12.9% (inactive),–
C=CC[C@@H](CC(=O)N[C@H](CO)Cc1ccccc1)C(=O)N[C@@H](COC(=O)[C@@H](CC=C)Cc1ccc(F)cc1)Cc1c[nH]c2ccccc12,-11.3% (inactive),–
COc1cc(C(=O)NCc2ccc(-n3cccc3)cc2)cc(OC)c1OC,14.2% (inactive),–
Cc1csc(SCC(=O)N(c2ccccc2)C(C)C)n1,2.12% (inactive),–
O=C(Cn1cnc2c(OCc3ccccc3)ncnc21)NCCCn1ccnc1,13.1% (inactive),–
CCOC(=O)N1CCN(Cc2nnc(-c3ccccc3Cl)o2)CC1,8.04% (inactive),–
CC1(C)CC(=O)C=C(c2ccc(Cl)c(C(F)(F)F)c2)C1,12.4% (inactive),–
CN(c1ccccc1)S(=O)(=O)c1ccc(Cl)c(C(=O)NCCc2c[nH]c3ccccc23)c1,–,18.4 µM (active)
CCN(CC)CCCNC(=O)c1c(O)c2cc(F)cc3c2n(c1=O)C(C)CC3 (stereo unspecified),14.1% (inactive),–
O=C(O)/C=C/c1cn(Cc2ccccc2)nc1-c1cccs1,-14.2% (inactive),–
O=C(NCCCN1CCCCC1)C1CCCN(c2ncnc3c2nc2n3CCCCC2)C1 (stereo unspecified),-0.877% (inactive),–
COc1ccc(NC(=O)c2sc3nc(C)nc(N4CCN(c5ccccn5)CC4)c3c2C)c(OC)c1,–,2.31 µM (active)
O=C(CCc1nnc2ccc(NCc3ccco3)nn12)Nc1cc(F)ccc1F,7.8% (inactive),–
Cc1[nH]c2ccccc2c1C(=O)COC(=O)C(C)C,13.3% (inactive),–
COc1ccccc1N1CCN(C(=O)c2ccc(S(=O)(=O)N3CCCCC3)cc2)CC1,-21.4% (inactive),–
CC(=O)c1ccc(S(=O)(=O)N2CCC3(CC2)OCCO3)cc1,1.56% (inactive),–
CCc1nc2ccccc2c(C(=O)NCc2ccc(OC)cc2)c1C,-3.67% (inactive),–
CCCN(CCC)CCCNC(=O)CNC(=O)c1nn(-c2ccc(OC)cc2)c(=O)c2ccccc12,-0.0392% (inactive),–
O=C1CC2(CC(c3ccc(Cl)cc3)=NO2)C(=O)N1c1ccccc1 (stereo unspecified),-2.34% (inactive),–

SMILES,"activity change, negative = inhibition",Potency
CCOC(=O)CSc1nc2ccc(C)cc2n2cnnc12,6.26% (inactive),–
COc1cc(NC(=O)c2cc([N+](=O)[O-])ccc2Br)ccc1NC(=O)c1ccco1,25% (inactive),–
CCN(C[C@H]1N[C@@](Cc2ccccc2)(C(=O)OC)[C@H]2C(=O)N(Cc3ccccc3)C(=O)[C@@H]12)C(=O)c1ccc(C)cc1,0.138% (inactive),–
Cc1ccc(N(Cc2ccccc2O)C(=O)c2ccccc2F)cc1,-6.48% (inactive),–
COc1cccc(C(=O)Nc2ccc(N3CCN(C(=O)c4ccco4)CC3)cc2)c1,–,13 µM (active)
O=C(NN=Cc1ccc(N2CCOCC2)cc1)c1cc2ccccc2cc1O,0% (inactive),–
Cc1ccc(C)c(S(=O)(=O)N2CCN(C(=O)Nc3ccccc3)CC2)c1,-17.6% (inactive),–
COc1ccc(NC(=O)CC2SC(N3CCCCC3)=NC2=O)cc1OC (stereo unspecified),27.7% (inactive),–
CC1=Nn2c(nnc2-c2ccccc2)SC1,8.64% (inactive),–
CCc1nn(CC(=O)N2CCN(c3cc(C)ccc3C)CC2)c(=O)c2cc3occc3n12,9.86% (inactive),–
CCC(C)(C)n1nnnc1C(c1cccs1)N1CCN(Cc2ccccc2)CC1 (stereo unspecified),-3.91% (inactive),–
CC1CC(=NNC(=O)C2COc3ccccc3O2)CC(C)(C)C1 (stereo unspecified),25.5% (inactive),–
CCc1cccc(NC(=O)CCC(=O)O)c1,4.12% (inactive),–
CC1CCN(C(=O)c2cccc(S(=O)(=O)N3CCCc4ccccc43)c2)CC1,16% (inactive),–
COc1ccccc1C(=O)Nc1ccc(NC(=O)c2ccco2)c(C)c1,5.61% (inactive),–
CN(C(=O)COc1ccccc1)c1nnc(-c2ccncc2)s1,7.66% (inactive),–
Brc1ccc(CN2CC[C@H]3C=CCc4cccc(c43)C2)cc1,-13.4% (inactive),–
Cc1cn(COC/C=C/c2ccccc2)c(=O)[nH]c1=O,9.83% (inactive),–
CC1(C(=O)N/N=C/c2cc3c(cc2Br)OCO3)CC1(Br)Br (stereo unspecified),-16.5% (inactive),–
CCOC(=O)N1CCN(C(=O)c2ccccc2SCC(=O)NCC2CCCCC2)CC1,-0.248% (inactive),–
Cc1ccc2c(c1)C1CN(C)CCC1N2S(=O)(=O)c1cccc(F)c1 (stereo unspecified),10.5% (inactive),–
Cc1ccccc1NC(=O)Nc1ccccc1N1CCCCC1,–,18.3 µM (active)
NS(=O)(=O)c1ccc(CCNC(=O)CNC(=O)Cc2ccccc2)cc1,1.47% (inactive),–
CC(C)(C)n1ncc2c(=O)n(Cc3ccc(Cl)cc3)cnc21,–,20.6 µM (active)
